# Test results taken from article PMC4552634, “A New Set of Chemical Starting Points with Plasmodium falciparum Transmission-Blocking Potential for Antimalarial Drug Discovery” (PLoS ONE, 2015).
# The campaign covered roughly 13,000 compounds. About 3,200 (25%) showed an effect of 50% or more. The list shows a part of the results.
# Tested on: P. falciparum stage V gametocytes
# Parameters: BacTiter-Glo ATP luminescence viability of purified stage V gametocytes in 384-well plates, per cent inhibition versus DMSO
# Conditions: 48 h, 5 µM; inhibitor
row,SMILES,% Inhibition [%]
1,COc1ccc(-c2nonc2NC(=O)c2ccc(C(C)(C)C)cc2)cc1OC [TCMDC-125404],42
2,O=C(N[C@@H](Cc1ccccc1)C(=O)NCCN1CCOCC1)c1ccc(O)c(-c2ccc(Cl)c(Cl)c2)c1 [TCMDC-140851],14.71
3,O=C(Nc1cccc(C2=NCCN2)c1)Nc1cccc(C2=NCCN2)c1 [TCMDC-124304],-0.7345
4,Cc1nc2nc(N)nc(N)c2c(C)c1Cc1ccccc1 [TCMDC-137670],-13.55
5,NC(=O)c1ccc(NCC(=O)Nc2cccc(-c3cccc(-c4nc5ccc(C(F)(F)F)cc5[nH]4)c3)c2)cc1 [TCMDC-132164],-17.45
6,FC(F)(F)c1ccc2[nH]c(-c3ccc(-c4ccc(CNCC5CCCO5)cc4)cc3)nc2c1.O=C(O)C(F)(F)F (stereo not shown) [TCMDC-133096],-14.34
7,COc1ccc(-c2ccc(NC(=O)c3ccc(C#N)cc3)c(F)c2)cc1CN(C)CCN(C)C [TCMDC-133366],57.41
8,Cc1cc(N)c2cc(NC(=O)c3ccc4ccccc4c3)ccc2n1 [TCMDC-139362],110.4
9,Cc1[nH]c(C)c(-c2csc3ccccc23)c(=O)c1Cl [TCMDC-136017],42.39
10,COc1ccc2nc(C)cc(NC3Cc4ccccc4C3)c2c1.Cl [TCMDC-138978],40.25
11,O=C(Cc1ccc(NC(=O)c2ccc(O)c(-c3ccc(Cl)c(Cl)c3)c2)cc1)NCCN1CCCCC1 [TCMDC-140861],-19.27
12,Oc1ccc(CN2CCC(NCc3cccc4ccccc34)CC2)cc1 [TCMDC-141654],18.51
13,COc1cc(OC)cc(-c2nnc(Sc3ccc(C#N)c([N+](=O)[O-])c3)n2C)c1 [TCMDC-135576],42.48
14,COc1ccc2nccc(N3CCN(CCNCc4ccc5c(n4)NC(=O)CO5)CC3)c2c1.Cl [TCMDC-141961],30.82
15,COCCNCC(O)Cn1c2ccc(Cl)cc2c2cc(Cl)ccc21 (stereo not shown) [TCMDC-123535],54.28
16,CCc1c(CCNCCCCCCNCCc2ccc([N+](=O)[O-])cc2)ccc(O)c1O [TCMDC-132067],69.46
17,COc1ccccc1C1CCN(C2CCC(NC(=O)/C=C/c3ccc(C(F)(F)F)cc3)CC2)CC1 (stereo not drawn) [TCMDC-133487],28.53
18,CCOc1cc(C(C)C)ccc1N1CCN(CCCCNC(=O)c2ccc(NC(=O)c3ccc(Cl)cc3)cc2)CC1 [TCMDC-138519],-10.71
19,CNC(=O)c1cnc(Nc2ccc(N3CCOCC3)cc2)nc1Nc1cccc(O)c1 [TCMDC-141385],-8.649
20,COc1ccc([N+](=O)[O-])cc1N(Cc1ccccc1-c1ccccc1)S(=O)(=O)c1ccc(C(F)(F)F)cc1[N+](=O)[O-] [TCMDC-141596],92.47
21,CCc1cn(C)c2c(N3CCCC3=O)cc(C(=O)N[C@@H](Cc3ccccc3)[C@H](O)CNC(C)(C)CCCC(C)C)cc12 [TCMDC-135199],78.23
22,Cc1cc(N2CCCC2)nc(Nc2ccc(NC(=O)C3CCCC3)cc2)n1 [TCMDC-124964],-12.42
23,COc1ccc(C=CC(=O)NC(=O)c2ccccc2OC(=O)c2ccccc2)cc1OC [TCMDC-125709],14.45

row,SMILES,% Inhibition [%]
1,NC(=O)C1CCN(Cc2ccc(-c3cccc(-c4nc5ccc(F)cc5[nH]4)c3)cc2)CC1 [TCMDC-132689],-35.18
2,Cc1cc(OCCCN2CCCC2)ccc1NC(=O)COc1ccc(Cl)cc1C(=O)c1cc(C#N)cc(C(F)(F)F)c1 [TCMDC-138904],58.86
3,NC(=O)Nc1ccc2c(Nc3ccc(OCc4ccccc4)cc3)ncnc2c1 [TCMDC-131937],13.28
4,CC(O)C(C)(CO)NCc1ccc2c3c(cccc13)-c1ccccc1-2 (stereo not drawn) [TCMDC-138117],15.45
5,O=C(Nc1ccc(OC2CCN(Cc3ccc(F)cc3)C2)c(Cl)c1)c1ccsc1 (stereo not drawn) [TCMDC-133756],-6.821
6,O=C(Nc1ccc(-c2cccc(-c3nc4ccccc4[nH]3)c2)cc1)Nc1ccc2c(c1)OCO2 [TCMDC-133168],-6.536
7,Cc1c(C)n(C2CCCCC2)c2ncnc(OC3CCN(CC(=O)NC4CC4)CC3)c12 [TCMDC-124853],15.8
8,COc1ccc(CNC2Cc3ccccc3C2)cc1-c1ccc(S(=O)(=O)NCCN2CCCC2)cc1 [TCMDC-132248],107.9
9,c1ccc(C(c2cccs2)N2CCN(Cc3ccc(OCCCN4CCCCC4)cc3)CC2)cc1 (stereo not shown) [TCMDC-141954],38.42
10,CC(=O)C1(c2ccccc2)CCN(CCC2(c3ccc(Cl)c(Cl)c3)CN(C(=O)c3cccc(Cl)c3)CCO2)CC1 (stereo not drawn) [TCMDC-135347],-30.91
11,COc1cc2nc(N3CCC(CNC(=O)c4ccc(-c5ccc(C#N)cc5)cc4)CC3)nc(N)c2cc1OC [TCMDC-138713],15.4
12,CS(=O)(=O)c1ccc(-c2cnc(N)c(-c3cccc(O)c3)c2)cc1 [TCMDC-133347],65.54
13,CCC(C)NCc1c(O)ccc2c(CNC(C)CC)c(O)ccc12 (stereo not shown) [TCMDC-137585],-26.38
14,CC(=O)Nc1cccc(CNCc2ccc(-c3cnc(N4CCCC(C)(C)C4)nc3)cc2)c1 [TCMDC-133549],-38.45
15,Cc1cc(N(C)CCN(C)C)nc(Nc2ccc(Cl)cc2)n1 [TCMDC-137008],22.54
16,COc1ccc(NC(=O)[C@H](Cc2ccccc2)Nc2cc(C)nc(NCCc3cccnc3)n2)cc1 [TCMDC-134818],72.32
17,COc1ccccc1-n1c(SCC(=O)Nc2ccccc2F)nc2cccnc21 [TCMDC-123647],7.521
18,O=C(NCCN1CCCCC1)N1CCCN(c2ncnc3cc(-c4ccccc4)sc23)CC1 [TCMDC-134392],3.881
19,O=C(/C=C/c1ccc(Cl)cc1)NCCCCCN1CCN(C(=O)Nc2ccc(Cl)c(C(F)(F)F)c2)CC1 [TCMDC-136093],12.32
20,O=C(/C=C/c1ccc(C(F)(F)F)cc1)NCCCCCN1CCCN(C(=O)Nc2ccc(F)c(Cl)c2)CC1 [TCMDC-136107],77.99
21,Cc1cc(F)ccc1[C@H]1CNCCN1C(=O)N(C)C(C)(C)c1cc(C(F)(F)F)cc(C(F)(F)F)c1 [TCMDC-138568],62.57
22,COc1ccc(NC(=O)[C@H](CC(C)C)Nc2cc(C)nc(NCCc3ccccc3OC)n2)cc1 [TCMDC-134805],-9.787
23,CC(=O)NC1=NC(C)(C)N(OCCCOc2ccc(Cl)c(Cl)c2)C(NC(C)=O)=N1 [TCMDC-131742],2.376
